Laboratory results taken from the supplement of paper PMC6555819.

Columns and labels:
Test in all cases: PBM binding z-score (relative to random genomic background probes); higher = stronger binding; sequences stand for … in GC…GCGATTGACAGCGTAGAATGAAGG
[1] = test system: PPARg:RXRa DBDmut IVT, anti-RXR (DBD mutation: RXRa K156A/R161A, NR concentration 270 nM, RXRa partner concentration 90 nM)
Outline: (§1)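 Binding z-scores take random background probes as their reference. They come from custom Agilent 4×180K protein-binding microarrays incubated 1 h with ligand-free nuclear receptor dimers, with antibodies against each partner (one per run) detecting binding. Scanned fluorescence was regression-normalized.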

[2] = test system: PPARg:RXRa IVT, anti-PPARg (NR concentration 270 nM, RXRa partner concentration 90 nM)
Outline: as §1

[3] = test system: PPARg DBDmut:RXRa IVT, anti-PPARg (DBD mutation: PPARg1 K132A/R137A, NR concentration 270 nM, RXRa partner concentration 90 nM)
Outline: as §1

[4] = test system: PPARg DBDmut IVT, anti-PPARg (DBD mutation: PPARg1 K132A/R137A, NR concentration 270 nM)
Outline: as §1

[5] = test system: PPARg homodimer (NR concentration 180 nM)
Outline: as §1

[6] = test system: PXR:RXRa (NR concentration 270 nM, RXRa partner concentration 90 nM)
Outline: as §1

[7] = test system: PXR homodimer (NR concentration 270 nM)
Outline: as §1

[8] = test system: RARa:RXR (NR concentration 270 nM, RXRa partner concentration 90 nM)
Outline: as §1

[9] = test system: RARa homodimer (NR concentration 270 nM)
Outline: as §1

[10] = test system: RARb:RXRa (NR concentration 270 nM, RXRa partner concentration 90 nM)
Outline: as §1

Sequence	PBM binding z-score [1]	PBM binding z-score [2]	PBM binding z-score [3]	PBM binding z-score [4]	PBM binding z-score [5]	PBM binding z-score [6]	PBM binding z-score [7]	PBM binding z-score [8]	PBM binding z-score [9]	PBM binding z-score [10]
CAAACTAGGTCAGGAAAGGTCAAAGTCGAATGAC	7.59	8.02	3.96	1.14	6.11	6.57	2.16	6.83	3.88	5.36
CGTCAAAGATCAACTAAGGTAACGTAAAGCACGC	-0.00407	0.5	0.6	0.489	0.91	1.32	0.224	1.52	0.595	0.548
CCTAGCAGGCCAATCTGGTTCACTCAAGGCTTGA	1.85	0.21	-1.28	-0.685	-0.281	0.784	-0.545	0.161	-0.882	0.201
TCGACTAGGTTACCAATGGGGCATTCAGCTTTCT	4.11	2.87	0.333	0.263	0.845	0.199	-0.246	0.659	-0.05	1.18
AGAACGAGGGCAATGAGTTGATGGCACGGGTGGC	3.36	2.88	1.3	-0.157	-0.0227	1.19	3.75	0.0282	-0.254	1.99
CAGACTAGGTCAAGAGGTCAAAGTCCGCTTCCCG	7.08	7.26	0.894	0.414	5.61	6.21	1.93	7.55	0.913	5.39
TCATATAGGTAAAGGGTGAAAGTCGGTGTGGTAA	4.48	4.59	0.928	1.03	1.99	1.31	0.961	2.03	2.05	1.46
TCATATAGGGAATACAGGTGAAAGTCGGCATCTA	3.35	2.3	1.03	1.07	1.14	0.862	0.632	1.2	1.4	0.823
TCATATAGGTAAATGTGAAAGTCGAACGATATGA	3.33	2.26	1.69	1.36	0.31	0.168	-0.0723	0.602	0.286	0.153
CTCGAAGGGTCGTGCTCAGGTGAGTATACCAAAC	-0.253	0.525	-0.515	0.0417	0.506	1.37	-0.509	2.56	-0.561	2.31
CCAGACAGGTGAGAAGGTAAGTCAGCCTCGATTA	0.908	0.37	-1.11	-0.901	0.826	0.0674	0.339	0.396	0.66	0.566
GATACAGGGTCAAGGCCAGACTACGCGTATTGAT	2.8	3.83	0.238	0.461	2.54	4.03	0.191	4.98	0.813	4.6
CCTGCTAGGTCCATGGTCAGCTAAAGCAGCTCGC	-0.414	-0.603	-1.47	-1.26	-0.704	-0.449	-1	-0.64	-1.05	0.441
TATAGCAGGCCAGAGGGTCACTCAAGAGGTACGG	-0.0119	1.41	0.475	-0.0534	1.11	1.73	-0.392	2.46	-0.269	2.09
TAGCCTAGGTCATTGGGCAAGTATAGTACGCATC	1.66	3.17	0.399	-0.561	1.19	1.64	-0.337	2.38	-0.275	3.66
CGTCCAAGGTCCGCAGGTCAGTGAAAGCGACGTG	0.12	-0.306	-1.07	-1.27	-0.166	0.139	-0.304	0.547	-0.545	1.89
CGAAGGAGGGCATGAGTTGATAGCAAATGCCGAT	2.57	2.1	0.0677	-0.445	0.352	0.02	-0.165	0.152	-0.898	1.53
CGAACAAGGGCATGAGTTGATAGCAAATGCCGAT	1.66	0.813	-0.522	-0.153	0.0917	-0.0332	-0.184	-0.0493	0.0122	2.02
ATCTCTAGGTAACCAAGTTCAGTCAATGCCGAAC	4.07	3.07	0.988	0.947	1.23	2.3	2.93	1.03	1.01	1.34
CAAACTAGGTTAAAGGTCAAAGTCGAGCCAACCA	7.78	8.2	3.63	3.37	5.35	6.11	1.51	7.9	3.41	4.76
TCTAGTTGGTCACGGAGGTCACAGACGACGGGTA	2.62	4.51	0.854	1.64	3.09	4.61	0.763	4.83	1.36	3.96
GCTAGTTGGTGAGTAAAAGGTCACACACCGGTCG	0.239	2.74	0.00849	0.663	3.73	4.81	0.986	5.64	0.736	4.05

Sequence	PBM binding z-score [1]	PBM binding z-score [2]	PBM binding z-score [3]	PBM binding z-score [4]	PBM binding z-score [5]	PBM binding z-score [6]	PBM binding z-score [7]	PBM binding z-score [8]	PBM binding z-score [9]	PBM binding z-score [10]
ACTAGCAGGCCAAGTTTCGGTCACTCAAACAAAG	0.73	0.753	-0.762	-0.738	-0.0877	-0.355	-0.0865	0.0207	-0.205	1.56
AGAAAGAGGTTATACGTAGATCAGGGAAGAAAGT	1.97	1.35	0.646	0.799	0.915	1.54	0.627	2.07	1.16	2.08
ACTTACGGGTCAACAAGGTTATAGCACGCGTATA	3.06	4.26	1.25	1.13	2.14	4.49	1.48	4.77	1.05	4.49
TTACCAAGTTGAAGGTCGTTGATCCCTCTGTAGA	0.297	0.442	0.321	-0.391	0.828	1.59	0.298	1.21	0.00913	1.15
GCTCCTAGGTCAACTGATGGTCAGCTAAAGCTCG	4.98	3.97	-0.903	0.266	2.06	2.28	-0.577	3.53	-0.186	4.35
TCGAGTAGGTTTGTCGGGGCATTCAGCCAACATA	0.713	0.173	-1.6	-0.328	0.186	0.311	-0.236	0.224	-0.837	0.0444
CCTAGTTGGTCAAGAGGTCACACACCGGATATGA	2.07	4.43	0.763	0.00136	3.36	4.96	1.63	5.63	1.6	4.83
CCAGACAGGTGAGAAGGTAAATCAGCCTCGATTA	0.792	0.856	-0.421	-0.384	0.684	0.0672	-0.0292	0.359	-0.00331	0.508
ATGTGTAGGTTAGCTGGGGTCATTCAGACTAGGC	2.74	3.09	1.93	2.25	3.23	6.41	5.39	6.36	2.17	3.25
CCTTACGGGTCACTCCAGGTTACAGCATCGGAGT	2.73	4.01	0.164	-0.572	1.91	4.66	0.311	3.94	0.566	3.86
TCTTGTAGATCAAGCAGGTTAAGAACGCCTGAGT	1.42	0.613	-0.194	-0.44	-0.0997	0.399	0.197	0.48	-0.305	0.23
CCAGACAGGTGAAAGGTACCTCAGTCTGGTACGC	1.66	1.96	-0.554	-0.542	0.247	0.109	-0.251	0.49	-0.2	0.786
GCGACTGGGGCATCAGCAGGTTACGATAACTTAA	3.75	3.19	-0.586	-0.712	0.335	0.0357	-0.369	0.42	-0.452	0.866
GCAGACAGGTGAAACGCAGGCAACTCAGGGTGGC	0.648	0.278	-0.31	-0.728	-0.411	-0.21	-0.499	0.0177	-0.602	0.594
TTACCAAGGTGAGCTCAGGTCGTTGATCCAACTC	1.23	1.8	0.00673	-0.46	-0.274	3.09	-0.622	0.823	-0.956	1.33
CGAACTGGGTCAGAACAGGACAGTGAAGGATGAT	6.73	6.56	2.09	2.05	0.887	1.06	-0.389	1.31	0.0168	2.23
TCGCGGAGGACACGAAGGTCAGAGCTTTCCAGAG	0.6	0.577	-0.818	-2.01	1.37	1.83	0.425	1.74	0.1	3.26
TCATATAGGTAATACAGGTAAAAGTCGGCATCTA	4.07	2.77	1.1	1.94	1.08	0.705	0.364	0.922	1.47	0.572
CCTATTAGTTGACCATAAGGGCCACCGAAGCTCG	0.171	0.5	0.477	0.579	1.36	-0.0446	0.497	0.206	1.88	1.02
CGTCCAACGTCAGAGAGGTCAGTGAATGCCGAGT	0.129	0.706	-0.788	-0.969	1.24	2.74	0.717	2.53	0.224	2.92
CCGACTGGGGCAATGGTTACCATACTCAGTACGA	3.21	3.14	-0.545	-0.357	0.166	-0.648	-0.201	-0.309	-0.393	0.161
CCTACTGGGCCATTCAGAGGTGATTGATCATATG	3.85	3.8	0.186	-0.0997	0.152	0.147	-0.0295	0.451	0.129	0.622
